The values below come from PubChem BioAssay (Tox21).

Values without a mark were called inactive. Activity calls are given as the source filed them. Calls come from the whole dose curve; as a rule, active = well fitted curve in the direction sought with a large enough effect in the repeat runs; inconclusive = weak or mixed curves; inactive = flat fitted curve, though single readings scatter.
% is set by controls: 0 for no effect and ±100 for the full control effect.

This assay is described as follows: qHTS assay to test for compound auto fluorescence at 535 nm (green) in HepG2 cell free culture (AID 720686). Conditions: Cell-free medium, green autofluorescence 485/535 nm; series mostly up to 91.3 µM; fluorescence, % of fluorescein control: at the top concentration. An excerpt: U.S. Tox21 Program National Center for Advancing Translational Sciences [NCATS] NIH Chemical Genomics Center [NCGC] U.S. Environmental Protection Agency [EPA] National Institutes of Environmental Health Sciences [NIEHS] National Toxicology Program [NTP] U.S. Food and Drug Administration [FDA] Tox21 Assay Overview: Compound auto fluorescence often interferes with screening of the compound library against various biological targets and signaling pathways. Some of these compounds may have fluorophoric properties. Such properties may interfere with the assay outputs resulting in false positives and/or negatives. To decrease such complications and ensure the compound activities are relevant in terms of biological response, the Tox21 10K compound library was screened for auto fluorescence. From the fluorophores used as reporter signals in our screening assays, the auto fluorescence equivalencies of compounds against three fluorophores have been evaluated: Triamterene, Fluorescein and Rose Bengal sodium for blue, green and red fluorescence, respectively. The fluorescence intensities were measured using Excitation/Emission wavelengths at 405/460nm, 485/535nm and 540/590nm for blue, green and red labels, respectively. This assay includes the green fluorescence data.
Tox21 Assay Protocol Summary: 5 uL of culture medium (MEM containing 10% FBS) per well was dispensed into black wall/clear bottom 1536-well plates using a Multidrop Combi Dispenser (ThermoFisher Scientific, Waltham, MA). After 23 nL compound or DMSO vehicle was transferred into assay plate by a pintool work station (Kalypsys, San Diego, CA), fluorescence intensities in the assay plates were measured by an Envision (PerkinElmer, Shelton, CT) plate reader using three labels for measuring blue, green and red fluorescence at […] 460, 535 and 590nm respectively.
On to `CC(C)OC(C)C`, for which the “fluorescence, % of fluorescein control” value was 0.0809% [at 95.7 µM].
Turning to `CC(C)S`, the “fluorescence, % of fluorescein control” value is -0.0206% [at 95.7 µM].
On the same count and under the same terms, in the case of `CCCCN1C[C@H](O)[C@@H](O)[C@H](O)[C@H]1CO` it was -0.0138% [at 46 µM]; in that of `Cc1ccc(C(C)C)cc1O`, -0.0413%.
The same measure, in the same setting: the value for `O=C1CCCc2ccccc21` was -0.0737%; that for `CCOc1ccccc1N` was 0.161%; that for `CCOc1ccc(NS(=O)(=O)c2ccc(N)cc2)nn1` was 0.0143% [at 46 µM].
In the case of `COc1cc2c(cc1N)oc1ccccc12`, the “fluorescence, % of fluorescein control” value was -0.0701% [at 95.7 µM].
As for `CS(=O)(=O)c1ccc([C@@H](O)[C@@H](CF)NC(=O)C(Cl)Cl)cc1`, the fluorescence, % of fluorescein control is -0.0102% [at 18.6 µM].
On to `CN(C)C(=O)NC1(c2ccccc2)CCN(CCC[C@]2(c3ccc(Cl)c(Cl)c3)CCCN(C(=O)c3ccccc3)C2)CC1`, for which the fluorescence, % of fluorescein control was 0.0302% [at 18.6 µM].
In the case of `COc1ccc(S(=O)(=O)Nc2nnc(CC(C)C)s2)cc1`, the call was inactive.
For the compound `CCCOCCC`, the “fluorescence, % of fluorescein control” value was -0.0287%.
Still for that read-out and setting: the value for `COc1ccccc1OCC(O)COC(N)=O` (stereo not given) was -0.0199% [at 18.6 µM]; that for `O=C(Cl)c1cccc([N+](=O)[O-])c1` was -0.0074%.
The same measure, in the same setting: in the case of `CC(C)CC(=O)OCc1ccccc1` it was 0.123%; in that of `OCCN(CCO)c1ccccc1`, -0.0065%.
The same measure, in the same setting: the value for `CCCCC1CCC(=O)O1` (stereo not given) was -0.0029%.
As for `FC(F)(F)c1ccccc1`, the “fluorescence, % of fluorescein control” value is -0.0356%.
The same measure, in the same setting: the value for `CC(CNC1CCCCC1)OC(=O)c1ccccc1` (stereo not given) was -0.0274% [at 18.6 µM]; that for `CC(C)NCC(O)COc1ccc(CCOCC2CC2)cc1` (stereo not given) was -0.0174% [at 46 µM].
Turning to `CC1=C(CC(=O)O)c2cc(F)ccc2/C1=C\c1ccc(S(C)(=O)=O)cc1`, the “fluorescence, % of fluorescein control” value is 0.0634% [at 46 µM].
Consider `Oc1ccccc1C=NCc1ccccc1`, for which the “fluorescence, % of fluorescein control” value is -0.0131% [at 46 µM].
Consider `Cc1ccc(C=O)s1`, for which the “fluorescence, % of fluorescein control” value was -0.0112%.
Take `CC1(C)C(=O)N(Cl)C(=O)N1Br`: the “fluorescence, % of fluorescein control” value was 0.0096%.
On the same count and under the same terms, the value for `COc1cc(Cl)ccc1Cl` was 0.0017% [at 95.7 µM]; that for `C1CCOC1` was 0.0105% [at 95.7 µM]; that for `O=C(C(Cl)Cl)N1CCOC12CCCCC2` was -0.095%.
On the same count and under the same terms, the value for `CC1=C2[C@H](/C=C(\C)C(=O)O)CC[C@@H](C)[C@H]2CC1` was -0.146% [at 95.7 µM].
Same read-out and setting: in the case of `CCCC1CCC(=O)O1` (stereo not given) it was -0.093%.
`N#Cc1ccc(C(c2ccc(C#N)cc2)n2cncn2)cc1`: the call was inactive.
For `CCCCCCOc1ccc(N)cc1`, the “fluorescence, % of fluorescein control” value was -0.048%.
As for `CN1CCN(C2=Nc3ccccc3Oc3ccc(Cl)cc32)CC1`, the fluorescence, % of fluorescein control is 0.0479% [at 18.6 µM].
For the compound `OCc1c2ccccc2cc2ccccc12`, the “fluorescence, % of fluorescein control” value is -0.0027%.
Same read-out and setting: the value for `O=C(O)c1ccccc1Nc1cc(Cl)ccc1C(=O)O` was -0.0169% [at 46 µM]; that for `O=C(O)[C@@H](O)[C@H](O)[C@H](O)[C@@H](O)C(=O)O` was -0.0626% [at 46 µM].
On the same count and under the same terms, the value for `Cc1cc(NS(=O)(=O)c2ccc(N)cc2)nc(C)n1` was -0.0223% [at 46 µM]; that for `C=CCCC=C` was -0.02% [at 95.7 µM].
As to `CN(C)Cc1ccccc1`, the compound was classed as inactive.
As to `OCC(CBr)(CBr)CBr`, the “fluorescence, % of fluorescein control” value was 0.0051%.
Same read-out and setting: the value for `C=C(C)C(=O)OCCOP(=O)(O)O` was 0.0764% [at 95.7 µM].
